Assay results reported in PubChem BioAssay (NCI).
“And” between values parts separate entries of the source, which are not always exact repeats. Equal values may be shown once. Compounds without any hit were thinned out: in the full panel of roughly 79,000, 15% have a hit. A structure can be active in one record and inactive in another. The source made the active and inactive calls. Rule as the data show it: active = growth inhibition above about 70%; inactive = the rest.

Key:
[1] = NCI Yeast Anticancer Drug Screen. Data for the rad50 strain (AID 155);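 also: 0% = growth of vehicle-only cultures of the same strain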; details: S. cerevisiae rad50 strain growth inhibition, stronger effect = higher value
Procedure, shortened: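 Yeast carrying a defined DNA repair defect were exposed to test compounds, and growth was compared with vehicle-treated controls to give percent inhibition.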

[2] = NCI Yeast Anticancer Drug Screen. Data for the mec2-1 strain (AID 157); details: S. cerevisiae mec2-1 strain, stronger effect = higher value
Procedure, shortened: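 Readout is yeast growth inhibition, normalised to vehicle-treated controls, in the mec2-1 strain exposed to compound.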

[3] = NCI Yeast Anticancer Drug Screen. Data for the sgs1 mgt1 strain (AID 161);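 also: 0% = growth of cultures given vehicle only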; details: S. cerevisiae sgs1 mgt1 strain, stronger effect = higher value
Procedure, shortened: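 Compounds are added to genetically altered yeast, and growth is compared with cultures given vehicle alone to give percent inhibition.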

[4] = NCI Yeast Anticancer Drug Screen. Data for the cln2 rad14 strain (AID 165);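 also: 0% = growth equal to vehicle treated cultures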; details: S. cerevisiae cln2 rad14 strain, stronger effect = higher value
Procedure, shortened: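 Relative to vehicle controls, growth inhibition of compound-treated cln2 rad14 yeast was recorded.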

[5] = NCI Yeast Anticancer Drug Screen. Data for the bub3 strain (AID 167); details: S. cerevisiae bub3 mutant strain, stronger effect = higher value
Procedure, shortened: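 Compounds were applied to a genetically altered yeast strain carrying a cell-cycle control defect. Growth inhibition was scored against vehicle-treated controls.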

[6] = NCI Yeast Anticancer Drug Screen. Data for the mlh1 rad18 strain (AID 175); details: S. cerevisiae mlh1 rad18 strain growth inhibition, stronger effect = higher value
Procedure, shortened: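 Test agents were incubated with a yeast strain of defined genotype (DNA damage repair defect). Inhibition of growth was derived by comparison with vehicle-exposed cultures.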

[7] = at 5.0 µM (retest, dose inferred, filed as 0.5)
[8] = at 50.0 µM (retest, dose inferred, filed as 5.0)

Structure (SMILES) | growth inhibition [1, 7] | growth inhibition [1, 8] | growth inhibition ([1]; at 50.0 µM) | growth inhibition [2, 7] | growth inhibition [2, 8] | growth inhibition ([2]; at 50.0 µM) | growth inhibition [3, 7] | growth inhibition [3, 8] | growth inhibition ([3]; at 50.0 µM) | growth inhibition [4, 7] | growth inhibition [4, 8] | growth inhibition ([4]; at 50.0 µM) | growth inhibition [5, 7] | growth inhibition [5, 8] | growth inhibition ([5]; at 50.0 µM) | growth inhibition [6, 7] | growth inhibition [6, 8] | growth inhibition ([6]; at 50.0 µM)
CCCNC(=O)Nc1ccc2c(c1)Cc1cc(N(CCCl)CCCl)ccc1-2 | 2% (inactive) | 32% (inactive) | 39.1% (inactive) | 0% (inactive) | 16% (inactive) | 23.1% (inactive) | -4% (inactive) | 73% (active) | 37.3% (inactive) | 3% (inactive) | -1% (inactive) | 24.9% (inactive) | 6% (inactive) | 86% (active) | 76.5% (active) | 3% (inactive) | 52% (inactive) | 31.2% (inactive)
CC1=CC2OC3CC4OC(=O)/C=C/C=C/C(=O)OCCC(C)C(O)C(=O)OCC2(CC1O)C4(C)C31CO1 (configuration not stated) | 96% (active) | 98% (active) | 92.3% (active) | 96% (active) | 98% (active) | 93.1% (active) | 98% (active) | 99% (active) | 93.2% (active) | 97% (active) | 98% (active) | 91.7% (active) | 96% (active) | 98% (active) | 91.7% (active) | 96% (active) | 97% (active) | 91.5% (active)
O=C1NC(=O)C(C(c2ccnc3ccccc23)C2C(=O)NC(=O)NC2=O)C(=O)N1 | -6% (inactive) | -6% (inactive) | 30.1% (inactive) | 0% (inactive) | -6% (inactive) | 34% (inactive) | -5% (inactive) | -4% (inactive) | 55.9% (inactive) | 3% (inactive) | -7% (inactive) | 62.6% (inactive) | -6% (inactive) | 5% (inactive) | 42.6% (inactive) | 0% (inactive) | -5% (inactive) | 35.8% (inactive)
CCCN1CN(c2ccccc2)C2(CCN(CCCC(=O)c3ccc(F)cc3)CC2)C1=O | 11% (inactive) | 17% (inactive) | 35.7% (inactive) | 7% (inactive) | 14% (inactive) | -4.4% (inactive) | -17% (inactive) | 12% (inactive) | 60.5% (inactive) | 6% (inactive) | 20% (inactive) | 15.6% (inactive) | 4% (inactive) | 35% (inactive) | 38.9% (inactive) | 22% (inactive) | 30% (inactive) | 20.4% (inactive)
Nc1ccc2cc(Br)ccc2c1 | -11% (inactive) | 26% (inactive) | 75.5% (active) | -2% (inactive) | 10% (inactive) | 30.6% (inactive) | -10% (inactive) | 11% (inactive) | 46.6% (inactive) | -31% (inactive) | -9% (inactive) | 31.1% (inactive) | -8% (inactive) | 14% (inactive) | 45.9% (inactive) | -16% (inactive) | 20% (inactive) | 57.4% (inactive)
ClCCN(CCCl)c1ccc(C2N(Cc3ccc(N(CCCl)CCCl)cc3Cl)CCCN2Cc2ccc(N(CCCl)CCCl)cc2Cl)cc1 | 2% (inactive) | 99% (active) | 96.2% (active) | -3% (inactive) | 99% (active) | 98.8% (active) | -1% (inactive) | 99% (active) | 97.5% (active) | -7% (inactive) | 99% (active) | 22.1% (inactive) | 1% (inactive) | 99% (active) | 37% (inactive) | 9% (inactive) | 99% (active) | 98.2% (active)
Oc1ccc(Br)cc1C1N(Cc2ccc(N(CCCl)CCCl)cc2Cl)CCCN1Cc1ccc(N(CCCl)CCCl)cc1Cl | 69% (inactive) | 98% (active) | 10.7% (inactive) | 47% (inactive) | 99% (active) | 63% (inactive) | 54% (inactive) | 99% (active) | 23.7% (inactive) | 70% (active) | 98% (active) | 8.95% (inactive) | 84% (active) | 99% (active) | 52% (inactive) | 98% (active) | 98% (active) | 46.5% (inactive)
Cc1ccc(C#CCN2CCCCC2)cn1 | -142% (inactive) | -82% (inactive) | 4.45% (inactive) | -77% (inactive) | -47% (inactive) | 11.1% (inactive) | -64% (inactive) | -22% (inactive) | 22.8% (inactive) | -60% (inactive) | -46% (inactive) | 69.2% (inactive) | -66% (inactive) | -54% (inactive) | -0.5% (inactive) | -138% (inactive) | -87% (inactive) | 11.7% (inactive)
[Cl][Hg][Cl] | 99% (active) | 99% (active) | 91.3% (active) | 100% (active) | 100% (active) | 93.3% (active) | 100% (active) | 100% (active) | 94% (active) | 99% (active) | 99% (active) | 92.3% (active) | 100% (active) | 92% (active) | 93.1% (active) | 100% (active) | 99% (active) | 92.4% (active)
O=C(O)c1cc[c]([Hg])cc1 | -1% (inactive) | 5% (inactive) | 38.4% (inactive) | -2% (inactive) | 3% (inactive) | 25.6% (inactive) | 1% (inactive) | 5% (inactive) | 36% (inactive) | -3% (inactive) | -4% (inactive) | 2.65% (inactive) | 0% (inactive) | -7% (inactive) | -5.4% (inactive) | 1% (inactive) | 3% (inactive) | 38.2% (inactive)
CNC(=O)N1CN(c2ccccc2)C2(CCN(CCCC(=O)c3ccc(F)cc3)CC2)C1=O | -7% (inactive) | 31% (inactive) | 51.5% (inactive) | -14% (inactive) | 23% (inactive) | 37.9% (inactive) | -3% (inactive) | 40% (inactive) | 68.3% (inactive) | 5% (inactive) | 67% (inactive) | 70.3% (active) | 5% (inactive) | 59% (inactive) | 76% (active) | -20% (inactive) | 39% (inactive) | 68.3% (inactive)
CN(C)C(=[Se])[Se]C(=[Se])N(C)C | 95% (active) | 91% (active) | 95.8% (active) | 96% (active) | 93% (active) | 96% (active) | 93% (active) | 92% (active) | 95.5% (active) | 84% (active) | 90% (active) | 91% (active) | 93% (active) | 92% (active) | 95.8% (active) | 96% (active) | 91% (active) | 96.3% (active)
S=c1[nH]c2ccccc2s1 | -8% (inactive) | 45% (inactive) | 3.25% (inactive) and 53.4% (inactive) | -7% (inactive) | 52% (inactive) | -22.3% (inactive) and 30.1% (inactive) | -3% (inactive) | 51% (inactive) | 15.8% (inactive) and 62% (inactive) | -12% (inactive) | 1% (inactive) | -11.1% (inactive) and 11.7% (inactive) | -4% (inactive) | 29% (inactive) | 8.85% (inactive) and 55.8% (inactive) | -7% (inactive) | 38% (inactive) | 4.95% (inactive) and 71.9% (active)
S=C=Nc1cccc(Cl)c1 | -17% (inactive) | 84% (active) | 85.2% (active) | -7% (inactive) | 90% (active) | 86% (active) | -10% (inactive) | 90% (active) | 88.8% (active) | 35% (inactive) | 65% (inactive) | 80.3% (active) | 7% (inactive) | 89% (active) | 85.2% (active) | 2% (inactive) | 89% (active) | 79.3% (active)
COc1cc[c]([Sb]([Br])([CH]=C(C)C)([CH]=C(C)C)[CH]=C(C)C)cc1 | -1% (inactive) | 67% (inactive) | 80.8% (active) | -5% (inactive) | 85% (active) | 76.5% (active) | -1% (inactive) | 62% (inactive) | 35% (inactive) | -12% (inactive) | 54% (inactive) | 49.2% (inactive) | -9% (inactive) | 72% (active) | 80.3% (active) | -6% (inactive) | 73% (active) | 72.8% (active)
CCOP(=O)(Cc1cccc2ccccc12)OCC | 5% (inactive) | 13% (inactive) | 4.65% (inactive) | 5% (inactive) | -6% (inactive) | -7.95% (inactive) | 4% (inactive) | 17% (inactive) | 13.4% (inactive) | 2% (inactive) | 14% (inactive) | 2.1% (inactive) | 14% (inactive) | 2% (inactive) | 19.9% (inactive) | 17% (inactive) | 29% (inactive) | -3.35% (inactive)
CCOP(=O)(OCC)Oc1cc(C)c(SC#N)c(C)c1 | -6% (inactive) | -7% (inactive) | 29.6% (inactive) | -2% (inactive) | 3% (inactive) | 20.6% (inactive) | 10% (inactive) | 25% (inactive) | 17.1% (inactive) | -7% (inactive) | -6% (inactive) | 66.3% (inactive) | -3% (inactive) | 18% (inactive) | 53.7% (inactive) | 10% (inactive) | 76% (active) | 34% (inactive)
[Cl][Sn]([Cl])([c]1ccccc1)[c]1ccccc1.c1ccncc1.c1ccncc1 | 93% (active) | 97% (active) | 98% (active) | 61% (inactive) | 99% (active) | 99.1% (active) | 94% (active) | 99% (active) | 99% (active) | 71% (active) | 98% (active) | 98.8% (active) | 92% (active) | 98% (active) | 97.9% (active) | 95% (active) | 96% (active) | 98.7% (active)
C[As](C)SCCC(CCCCC(=O)O)S[As](C)C (configuration not stated) | 27% (inactive) | 38% (inactive) | 66.2% (inactive) | 27% (inactive) | 32% (inactive) | 47% (inactive) | 2% (inactive) | -69% (inactive) | 78.3% (active) | 5% (inactive) | -52% (inactive) | 37.4% (inactive) | 2% (inactive) | -42% (inactive) | 76.5% (active) | 39% (inactive) | 65% (inactive) | 25.4% (inactive)
